Out of some 220,000 compounds screened, about 16,000 (7.3%) were called active. Not shown: some 25% with an inconclusive outcome. The call rests on the fitted dose curve; in most records, active means well fitted inhibition curve with a large enough effect (not every such curve was filed as active); inconclusive means small, poorly fitted or top-dose-only effect, or another doubt; inactive means no such curve, though single readings can be large or run the other way. The sample as a whole holds a higher share of actives than the screen did.
What follows are compounds tested against Aldehyde dehydrogenase 1A1 (Homo sapiens) (UniProt P00352) (assay: qHTS Assay for Inhibitors of Aldehyde Dehydrogenase 1 (ALDH1A1)). Conditions: Purified ALDH1A1, NADH fluorescence, propionaldehyde substrate; series mostly up to 75.3 µM; activity, negative = inhibition: at the top concentration.
Potency means the concentration at half of the fitted maximal effect.
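Wherever activity, negative = inhibition is given: plate controls were no enzyme wells and a reference inhibitor.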

Chain of Aldehyde dehydrogenase 1A1 (Homo sapiens) (P00352 whole entry, looked up): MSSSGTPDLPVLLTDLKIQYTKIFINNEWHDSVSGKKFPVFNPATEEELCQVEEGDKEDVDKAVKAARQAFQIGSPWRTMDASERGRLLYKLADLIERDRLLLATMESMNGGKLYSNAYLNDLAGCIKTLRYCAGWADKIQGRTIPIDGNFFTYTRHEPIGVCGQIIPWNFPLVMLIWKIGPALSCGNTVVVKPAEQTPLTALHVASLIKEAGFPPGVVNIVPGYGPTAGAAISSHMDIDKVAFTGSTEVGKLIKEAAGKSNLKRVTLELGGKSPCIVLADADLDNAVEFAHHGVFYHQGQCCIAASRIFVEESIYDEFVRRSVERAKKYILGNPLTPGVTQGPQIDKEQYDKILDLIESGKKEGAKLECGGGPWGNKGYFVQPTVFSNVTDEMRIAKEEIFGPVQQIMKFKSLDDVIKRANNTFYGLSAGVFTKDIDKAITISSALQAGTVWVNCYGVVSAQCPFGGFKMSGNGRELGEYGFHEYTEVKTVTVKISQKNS

Row | SMILES | activity, negative = inhibition | Potency
1 | Cc1cccc(N2C(=O)SC(N(CC(=O)O)c3cccc(C)c3)C2=O)c1 (stereo not drawn) |  | 14.1 µM (active)
2 | Cc1ccc(S(=O)(=O)NC(=O)Nc2nc(-c3ccc(F)c(F)c3)cs2)cc1 | 4.72% (inactive) | 
3 | CC(=O)COc1ccc2c(-c3ccccc3)cc(=O)oc2c1 |  | 6.31 µM (active)
4 | CCn1c(SCC(=O)N(C)C2CCS(=O)(=O)C2)nnc1-c1cccs1 (stereo not drawn) | -6.37% (inactive) | 
5 | CCOC(=O)NC(=O)C(=CNc1cccc(OC)c1)C(=O)NC(=O)OCC | -4.91% (inactive) | 
6 | O=[N+]([O-])c1cc([N+](=O)[O-])c2cccnc2c1O |  | 25.1 µM (active)
7 | O=C(NC1CCCCC1)c1cc([N+](=O)[O-])ccc1N1CCOCC1 | -8.05% (inactive) | 
8 | CS(=O)(=O)N1CCC(C(=O)N2CCN(c3ccccc3)CC2)CC1 | -3.06% (inactive) | 
9 | Oc1cc(O)c2c(c1)OC(c1ccc(O)c(O)c1)C(O)C2 (stereo not drawn) |  | 10 µM (active)
10 | O=C(CSc1ccc([N+](=O)[O-])cn1)Nc1ccc(N2CCOCC2)cc1 | -1.5% (inactive) | 
11 | O=C(NC1CCC(O)CC1)c1ccc(S(=O)(=O)NCc2ccco2)cc1 (stereo not drawn) | 10% (inactive) | 
12 | CCOc1ccc(CCNC(=O)C2=C(C)C(=O)OC23CCC(C)CC3)cc1OCC (stereo not drawn) | -3.39% (inactive) | 
13 | CN(Cc1ccc2nsnc2c1)Cc1nc(Cc2cccc(F)c2)no1 | -4.55% (inactive) | 
14 | O=C(CSc1c2c(nc3ccc(Cl)cc13)CCCC2)NCc1ccco1 | -7.39% (inactive) | 
15 | CC1CCCCC1NC(=O)CO/N=C/c1ccc(OC(F)F)cc1 (stereo not drawn) | 1.1% (inactive) | 
16 | Cn1c(=O)n(C)c2cc(NS(=O)(=O)c3ccc(F)cc3)ccc21 | -6.74% (inactive) | 
17 | N/C(=N\OC(=O)Cc1ccccc1[N+](=O)[O-])c1ccc(Br)cc1 | -19.8% (inactive) | 
18 | CC(=O)Nc1ccc(OCC(=O)NCc2ccc(C)cc2)cc1 | -1.99% (inactive) | 
19 | COC(=O)Nc1sc2nc(C)cc(C)c2c1-n1cccc1 | 2.42% (inactive) | 
20 | CCOc1ccc(OCc2cccc(C(=O)N(CC)CC)c2)cc1 | -11.7% (inactive) | 
21 | Cc1ccc(OCCCn2c(=O)oc3ccccc32)cc1 | 4.85% (inactive) | 
22 | CCc1ccccc1N1CN(Cc2ccco2)CNC1=S | 9.78% (inactive) | 
23 | CC(Sc1nc2cc(Cl)ccc2s1)C(=O)Nc1ccc2c(c1)OCO2 (stereo not drawn) | -1.3% (inactive) | 
24 | O=C1NC(c2ccc(-c3ccccc3[N+](=O)[O-])o2)C(C(=O)c2ccc(Cl)cc2)C(O)(C(F)(F)F)N1 (stereo not drawn) |  | 20 µM (active)
25 | COc1ccccc1Cn1c(C)nnc1-c1cnn(C)c1N | -12% (inactive) | 
26 | Cc1c(CCOC(=O)c2cc([N+](=O)[O-])ccc2Cl)sc[n+]1CCCCS(=O)(=O)[O-] | -8.66% (inactive) | 
27 | Cc1ccc(S(=O)(=O)N(C)C)cc1NC(=O)/C=C/c1cccs1 |  | 0.447 µM (active)

Row | SMILES | activity, negative = inhibition | Potency
28 | C/C(=N\NC(=S)NC1CCCCC1)c1ccc(C)o1 |  | 12.6 µM (active)
29 | O=C(Oc1cccc(O)c1)C1CCCCC1 | 3.69% (inactive) | 
30 | Cc1ccc(C(=O)NC(=S)NCc2cccnc2)cc1 | -1.98% (inactive) | 
31 | CCc1ccc2c(c1)cc(CN(C(=S)Nc1ccccc1Cl)C1CC1)c1nnnn12 | 0.303% (inactive) | 
32 | Cc1ccc(NC(=O)O[C@@H]2C(=O)c3cc(Br)ccc3O[C@H]2c2ccc3c(c2)OCO3)cc1Br | -1.23% (inactive) | 
33 | Cc1cccc(C2=N/C(=C/c3cccs3)C(=O)O2)c1 | -4.31% (inactive) | 
34 | CCOc1cccc(C(=O)Nc2cccnc2)c1 | 13.5% (inactive) | 
35 | COc1ccc(-c2nnn(Cc3nc(N)nc(N4CCCCC4)n3)n2)cc1 |  | 0.562 µM (active)
36 | CCCCN1C(=O)CCC(C(=O)O)C1c1ccc(OC)cc1 (stereo not drawn) | 17.7% (inactive) | 
37 | COc1cc2[nH]c(=S)n(Cc3ccc(F)cc3)c(=O)c2cc1OC | 6.91% (inactive) | 
38 | NC(N)=NCCCc1cn(CC(=O)N2CCNCC2)nn1 | 0.974% (inactive) | 
39 | CCC1(CC)NC(=O)N(Cc2nc3ccccc3s2)C1=O | -2.71% (inactive) | 
40 | CCc1cccc(OC2OC(CO)C(O)C(O)C2NC(C)=O)c1 (stereo not drawn) | 2.58% (inactive) | 
41 | S=C(NCCc1ccccc1)NCC1CCCO1 (stereo not drawn) | 4.66% (inactive) | 
42 | CS(=O)(=O)c1ccc2nnn(OCC(=O)Nc3cccc(C#N)c3)c2c1 |  | 10 µM (active)
43 | C=CCn1c(CCNC(=O)c2ccccc2F)nnc1SCC(=O)Nc1ccc(OC)cc1 | -11.5% (inactive) | 
44 | Cc1ccc(Cl)cc1NC(=O)c1ccccn1 | 3.34% (inactive) | 
45 | CCOc1ccc(-n2cnc3c(=O)[nH]c(N)nc32)cc1 | 6.63% (inactive) | 
46 | Cn1c(CC2Sc3ccccc3NC2=O)nnc1SCC(=O)c1ccc(Cl)cc1 (stereo not drawn) |  | 3.98 µM (active)
47 | CCC1SC(CC)C(=O)N(CC(=O)NC2CCCCC2)C1=O (stereo not drawn) | -2.09% (inactive) | 
48 | COc1cccc(Cn2c(=O)cnc3cncnc32)c1 |  | 2.51 µM (active)
49 | CCOC(=O)Cc1ncccc1C(=O)Nc1ccc(OC)cc1 | 1.9% (inactive) | 
50 | O=C(CSc1nncs1)NC1CCCc2ccccc21 (stereo not drawn) | -1.34% (inactive) | 
51 | Cn1c(=O)[nH]c(=O)c2c1nc(NCCCn1ccnc1)n2Cc1cccc(Br)c1 | 5.93% (inactive) | 
52 | COC(=O)CN1C(=O)C(O)=C(C(C)=O)C1c1ccc([N+](=O)[O-])cc1 (stereo not drawn) | 3.05% (inactive) | 
53 | C/C(=N/Nc1ccc(Cl)cc1)c1cnnc(-c2ccccc2)n1 | -2.44% (inactive) | 
